According to PubChem BioAssay AID493151 (Sanford-Burnham Center for Chemical Genomics, 2011):
The whole screen tested about 1,400 compounds, of which about 860 (61%) were called active.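 The calls were made as follows: active = inhibition reaching a set limit, 80% of the first screen's cutoff, at 20 µM in any replicate; inactive = the rest.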 The set was probably picked from earlier hits. These entries were drawn from the full list.

What follows are compounds tested against DNA dC->dU-editing enzyme APOBEC-3A (Homo sapiens) (UniProt P31941) (assay: APOBEC3A deaminase inhibitors, retest, confirmation, selectivity assay for APOBEC3G inhibitor project, biochemical, single concentration, fluorescence readout (AID 493151;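 also: plate controls were DMSO wells with A3A for no effect and wells lacking A3A enzyme for full effect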)). Conditions: recombinant A3A, ssDNA deaminase UDG fluorescence assay; at 20 µM; hits give high values.
DNA dC->dU-editing enzyme APOBEC-3A (Homo sapiens), sequence (P31941 whole entry, looked up): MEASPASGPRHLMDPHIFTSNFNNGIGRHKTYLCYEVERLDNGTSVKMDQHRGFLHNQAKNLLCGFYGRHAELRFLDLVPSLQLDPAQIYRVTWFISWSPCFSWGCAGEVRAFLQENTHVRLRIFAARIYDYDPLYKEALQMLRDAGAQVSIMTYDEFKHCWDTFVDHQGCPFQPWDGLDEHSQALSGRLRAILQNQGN

Structure (SMILES) | inhibition
N#Cc1ccccc1CN1C(=O)S/C(=C/c2cccn2-c2cccc(C(=O)O)c2)C1=O | 53.8% (active)
CSc1nnc(-c2ccncc2)n1CCCN1CCCC1=O | 72.4% (active)
S=C(Nc1cccnc1)Nc1ccccn1 | -2% (inactive)
CC[n+]1c(C)n(-c2ccccc2)c2ccc(NC(C)=O)cc21 | 73.8% (active)
CCN1C(=NCCc2cccnc2)N[C@@H](c2ccccc2)[C@H](C(=O)OC)[C@H]1C | 61.1% (active)
CCCCNC(=O)CSc1nc2ccc(NC(=O)CSc3nnc(N)s3)cc2s1 | 49.7% (active)
CC(C)c1ccc(/C=C2\NC(=O)NC2=O)cc1 | 67.7% (active)
CCN(CC)CCOC(=O)c1ccc(NC(=O)CNC(=O)c2ccccc2)cc1 | 2.53% (inactive)
COCCCn1c(Cc2csc(Nc3cccc(Cl)c3)n2)nnc1SCC(=O)OC1CCCCC1 | 72.2% (active)
C=CC1=C(C(=O)O)N2C(=O)[C@@H](NC(=O)/C(=N/OCC(=O)O)c3csc(N)n3)[C@H]2SC1 | 76.3% (active)
O=C(CSc1nc2ccccc2c(=O)[nH]1)Nc1nc(-c2ccc(Br)cc2)cs1 | 42.3% (active)
CC(Oc1ccc(F)cc1)C(=O)Nc1cc(S(=O)(=O)N2CCOCC2)ccc1N1CCN(C)CC1 (centres undefined) | 55.2% (active)
O=C(N/N=C\c1cccnc1)c1cc(-c2ccccc2)nc2c(Cl)cccc12 | -3% (inactive)
COC(=O)C1=C(C)N(Cc2ccccc2)C(=NCCCOC(C)C)N[C@H]1c1ccccc1 | 77.1% (active)
Cc1csc(SCC(=O)Nc2sccc2C#N)n1 | 0.02% (inactive)
O=C(COC(=O)c1cnc(Cl)c(Cl)c1)NCc1ccco1 | 19.3% (active)
O=C1c2oc3ccccc3c(=O)c2C(c2cccc(O)c2)N1c1ccccn1 (centres undefined) | -9.88% (inactive)
COc1ccccc1CCNC(=O)C1CCN(C(=O)/C=C/c2ccccc2)CC1 | 36.9% (active)
N#Cc1ccsc1NC(=O)CN1CCN(S(=O)(=O)c2cc(Cl)ccc2Cl)CC1 | 22.2% (inactive)
CC1(C)CC(N2CCN(C(c3ccccc3)c3ccccc3)CC2)=CC(=[N+]2CCCCC2)C1 | 58.7% (active)
CC(/C=C/c1ccccc1)=N\NC(=O)C1CC1(C)c1ccccc1 (centres undefined) | -0.43% (inactive)
CCNC(=O)COC(=O)CCNC(=O)c1cccc(C)c1 | 25.7% (active)
C[N+](C)(CCCCCC[N+](C)(C)CCCN1C(=O)c2cccc3cccc(c23)C1=O)CCCN1C(=O)c2cccc3cccc(c23)C1=O | 35.2% (active)

Structure (SMILES) | inhibition
Cc1nnc(N/N=C/c2ccccn2)[nH]c1=O | -1.88% (inactive)
CC(C)CCOc1ccc(C(=O)C[N+]2(C)CCOCC2)cc1 | 95.7% (active)
C[n+]1ccc(C(=O)NCc2ccccc2)cc1 | 63% (active)
CC[n+]1cc(C)ccc1/C=C/c1ccc(N(C)C)cc1 | 58.4% (active)
O=C(Nc1cccc(-c2nc3ccccc3[nH]2)c1)c1ccc(C(=O)Nc2cccc(-c3nc4ccccc4[nH]3)c2)cc1 | 6.82% (inactive)
Cc1ccc(C(=O)N/N=C\c2cc(Br)c(Br)o2)cn1 | 15.2% (active)
COc1ccc2[nH]c(=O)c(-c3noc(-c4ccc(F)cc4)n3)cc2c1 | 5.11% (inactive)
CCOC(=O)c1ccc(NC(=O)CSc2ncccn2)cc1 | 59% (active)
Cc1cc2c(cc1C)[n+](C)cn2CC(O)COCC1CC=CCC1 (centres undefined) | 73.1% (active)
COc1ccc(Cc2nnc(NC(=O)c3ccc(OC)cc3OC)s2)cc1 | -9.68% (inactive)
N#Cc1ncc(C(F)(F)F)cc1Oc1cccnc1 | -4.78% (inactive)
CCN(CC)CCCNC(=O)CCn1nc(-c2ccc(Cl)cc2)ccc1=O | -4.91% (inactive)
C[N+]1(CC(O)COc2ccccc2)CCN(C(=O)c2ccc([N+](=O)[O-])cc2)CC1 (centres undefined) | 74.8% (active)
O=C(CNC1CCCCC1)NCC1(c2ccccc2)CCCC1 | 29.8% (inactive)
O=C(c1ccc(CS(=O)(=O)c2ccccc2)o1)N1CCN(c2ccccc2)CC1 | 31.7% (active)
C[N+]1(CCNC(=O)/C=N/O)CCCCC1 | 73.9% (active)
Cc1ccc(CCCOC(=O)C[N+]2(C)CCCCC2)cc1 | 81.4% (active)
Cc1cc(/C=N/NC(=O)CC2(C)OCCO2)c(C)n1-c1ccc(Cl)c(Cl)c1 | 0.39% (inactive)
O=C(CSc1nccc(=O)[nH]1)Nc1ccc(N2CCOCC2)c(Cl)c1 | 18.1% (inactive)
COc1ccc(NC(=O)CN(C)C(=O)/C=C/c2cn(Cc3ccccc3)nc2-c2cccnc2)cc1 | 30.7% (inactive)
COC(=O)C[n+]1cccc2ccccc21 | 67.4% (active)
COc1cc(/C=N\Nc2ccc([N+](=O)[O-])cn2)ccc1OCC(=O)O | 37.7% (active)
Cc1ccc(C2=C/C(=C\c3cccnc3)C(=O)O2)cc1 | 19.7% (inactive)

Structure (SMILES) | inhibition
CNc1ccc([N+](=O)[O-])cc1C(=O)O | 0.63% (inactive)
CC1=NN(C(=O)CCc2ccccc2O)C(O)(C(F)(F)F)C1 (centres undefined) | 21.4% (inactive)
COc1ccccc1-c1noc(CSc2nc(C)cc(=O)[nH]2)n1 | 36.8% (active)
CCCN1C2=C(C(=O)CCC2)C(c2ccc(O)c(Br)c2)C2=C1CCCC2=O | -5.86% (inactive)
CSc1nnc(SCc2nc3sc(C(=O)O)c(C)c3c(=O)[nH]2)s1 | 68.9% (active)
CS(=O)(=O)c1ccc2c(c1)SC1=NC(=O)/C(=C/c3ccco3)C(=N)N12 | 33.9% (active)
CCN1C(=NCc2ccc(OC)cc2)N[C@@H](CCc2ccccc2)[C@H](C(=O)NCc2ccc(OC)cc2)[C@H]1C | 32.8% (active)
COc1cccc(NC(C)=[N+](C)CCNS(=O)(=O)c2ccc(Cl)cc2)c1 | 29.4% (inactive)
COc1ccc(Br)cc1CN(C)C(=O)C1CC(=O)N(C2CCCC2)C1 (centres undefined) | 27.6% (active)
CCCc1nc(-c2cc3cc(C)ccc3[nH]c2=O)no1 | 67.6% (active)
NS(=O)(=O)c1cc(C(=O)OCC(=O)NNC(=O)c2ccccc2)ccc1Cl | 8.76% (inactive)
Cc1snc(SCc2c(F)cccc2Cl)c1C#N | 30.3% (inactive)
CCn1c(SCC(=O)Nc2cccc(F)c2)nnc1-c1cc2cc(Br)ccc2o1 | 68.4% (active)
CC(=O)Nc1ccc(Nc2cc(C)nc(Nc3ccc(NC(C)=O)cc3)n2)cc1 | 48.6% (active)
COc1ccc(C)cc1NC(=O)CCCN1C(=O)NC(C)(C)C1=O | 48.1% (active)
CCS(=O)(=O)c1ccc(-c2cccc(NC(=O)c3ccc(Br)o3)c2)nn1 | -5.47% (inactive)
CCCCCCCC[n+]1cccc(C(=O)N2c3c(nc(N)[nH]c3=O)NC(C)C2C)c1 (centres undefined) | 69.9% (active)
CC(=O)Nc1ccc(NC(=O)C2CCCN(S(=O)(=O)c3ccc(Cl)cc3)C2)cc1 (centres undefined) | -5.52% (inactive)
C[N+](C)(C)CCNC(=O)c1cc[n+](Cc2ccccc2)c(/C=N/O)c1 | 52.7% (active)
CCN1C(=NCC(C)C)N[C@@H](CCc2ccccc2)[C@H](C(=O)NCC(C)C)[C@H]1C | 37.8% (active)
COc1ccc(CNc2nnnn2C)cc1 | -3.03% (inactive)
COc1ccc(CCNC(=O)COC(=O)/C=C/c2cccs2)cc1OC | -7.13% (inactive)
CC1(C)Oc2ccc3ccc(=O)oc3c2/C(=C/NCCO)C1=O | 71.5% (active)
